# Laboratory results published in PubChem BioAssay (NCATS).
# Inconclusive results are not listed. Entries that show only a call come without a potency. Values without a mark were called inactive. The source made the active and inactive calls. Calls follow the shape of the dose curve; as a rule, active = well fitted curve in the direction sought with a large enough effect; inconclusive = small, poorly fitted or top-dose-only effect, or another doubt; inactive = no such curve, though single readings can be large; an effect the other way counts as inactive or inconclusive.
# Experiments:
# [1] = P-glycoprotein substrates identified in KB-3-1 adenocarcinoma cell line, qHTS therapeutic library screen (AID 1346986); also: nearly all actives have a fitted effect of over 60% in size
# Procedure, shortened: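 In 1536-well format, 500 cells/well received pinned compound titrations and were incubated 72 h, 5% CO2. Viability was read by CellTiter-Glo; cytotoxic if AC50 < 10 uM and efficacy >50%.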
# [2] = P-glycoprotein substrates identified in KB-8-5-11 adenocarcinoma cell line, qHTS therapeutic library screen (AID 1346987); also: nearly all actives have a fitted effect of over 65% in size; as to activity change, negative = cytotoxicity: series mostly up to about 44 µM
# Procedure, shortened: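 Luminescence from CellTiter-Glo, read 5 min after addition, quantified survival of KB-8-5-11 (P-gp-overexpressing) cells exposed to compounds for 72 h. AC50 was derived from concentration-response curves.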
Structure (SMILES),Potency [1],Potency [2],outcome [1],"activity change, negative = cytotoxicity [2]"
CC(=O)O[C@@H]1[C@@H](O)[C@H](O[C@H]2CC[C@]34C[C@]35CC[C@]3(C)[C@@H]([C@@]6(C)CC[C@@H](C(C)(C)O)O6)[C@@H](O)C[C@@]3(C)[C@@H]5C[C@H](O[C@@H]3O[C@H](CO)[C@@H](O)[C@H](O)[C@H]3O)[C@H]4C2(C)C)OC[C@H]1O,inactive,inactive,,
CC(=O)c1cc2c(cc1O)OC(C)(C)C=C2,inactive,inactive,,
OC[C@H]1O[C@@H](OC(CCCCc2ccc(O)cc2)CCc2ccc(O)cc2)[C@H](O)[C@@H](O)[C@@H]1O (stereo partly drawn),inactive,inactive,,
CC1CC(O)C2(OC1=O)OC1C(O)C3C4CCC5CC(OC6OC(CO)C(O)C(O)C6OC6OC(C)C(O)C(O)C6O)CCC5(C)C4CCC3(C)C1C2C (stereo not drawn),inactive,inactive,,
CC1(C)CC[C@]2(C(=O)O)CC[C@]3(C)C(=CCC4[C@@]5(C)CC[C@H](O[C@@H]6O[C@H](C(=O)O)[C@@H](O[C@@H]7OC[C@@H](O)[C@H](O)[C@H]7O)[C@H](O)[C@H]6O)C(C)(C)C5CC[C@]43C)C2C1O (stereo partly drawn),inactive,inactive,,
C=C1C(=O)OC2C1C(O)CC1(C)C(O)CCC(C=O)C21 (stereo not drawn),inactive,inactive,,
CC12CCC3c4ccc(OC5OC(C(=O)O)C(O)C(O)C5O)cc4CCC3C1CCC2O (stereo not drawn),inactive,inactive,,
CC(C)C1=CC2C(CC[C@]2(C)O)[C@](C)(O)CC1 (stereo partly drawn),inactive,inactive,,
CC1OC(OC2C(C)OC(OC3C(OC(=O)C45CCC(C)(C)CC4C4=CCC6C7(C)CCC(OC8OC(C(=O)O)C(O)C(O)C8OC8OC(CO)C(O)C(OC9OC(C)C(O)C(O)C9O)C8O)C(C)(CO)C7CCC6(C)C4(C)CC5)OC(CO)C(O)C3O)C(O)C2O)C(O)C(O)C1O (stereo not drawn),,,inactive [at 9.29 µM],1.71% [at 9.29 µM]
